PubChem BioAssay
Several values for one entry are separate records, joined by “and”; a condition that tells them apart may be missing. Equal entries are not always repeated. Activity calls are given as the source filed them.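 The calls were made as follows, unless noted: active = compounds whose cell count with miR-34 switched on is under 0.7 times the count with it off; inactive = the rest.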

Experiments:
[1] = Wnt pathway potentiators raising nuclear beta-catenin – imaging, WNT3A-conditioned medium, mouse C2C12, NPC library, primary screen (AID 1117326; in the data active = nuclear beta-catenin stimulation mostly above about 4.2%, no sharp cut-off; inactive = mostly below about 10%); conditions: stronger effect = higher value
[2] = stimulators of insulin release from INS-1E, primary screen, cell-based, 5 mM glucose, NPC library (AID 1117329;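 active = compound raises insulin release from rat beta cells at 5 mM glucose, no numeric limit stated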); conditions: rat INS-1E insulin secretion, at 10 µM, stronger effect = higher value
[3] = growth inhibition of GSK3B-pretreated HCT116 cells – cell-based, CellTiter-Glo, 0.2 to 20 µM (AID 1117336;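 active = compounds lowering colon cancer cell viability after pretreatment blocking the GSK3B kinase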); conditions: HCT116 viability after GSK3B inhibitor, at 20 µM, stronger effect = higher value
[4] = inhibition of endothelial tube formation, primary screen, imaging, VEGF stimulated, CD31 staining, tube area, NPC library (AID 1117340;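 active = compound that reduces growth-factor-driven endothelial tube area in a mixed cell culture, no cutoff stated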); conditions: VEGF-stimulated ADSC/ECFC co-culture, at 10 µM, stronger effect = higher value
[5] = GLP1 release stimulators, primary, NCI-H716, NPC library (AID 1117341;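 active = compound raises GLP1 secretion from the human gut endocrine cells, with no numeric limit stated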); conditions: NCI-H716 cells, at 10 µM, stronger effect = higher value
[6] = HCT116 colon cancer cell growth inhibition, primary screen, CellTiter-Glo luminescence, NPC library (AID 1117342;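 active = compounds that lower survival of HCT116 colon cancer cells in the luminescence readout, no numeric limit stated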); conditions: at 20 µM (top of the series)
[7] = reduced SW480 viability measured with CellTiter-Glo, NPC library, primary (AID 1117343;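 active = compounds that lower viability of the colon cancer cells in the luminescence readout, with no numeric limit stated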); conditions: CellTiter-Glo luminescence; at 20 µM (top of the series) unless noted
[8] = NPC library primary testing for decreased DLD-1 cell viability via CellTiter-Glo (AID 1117346;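 active = compounds that lower survival of DLD-1 colon cancer cells in the luminescence readout, no cutoff given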); conditions: DLD-1 viability, CellTiter-Glo luminescence; at 20 µM (top of the series)
[9] = viability loss with induced miR-34 in A549 – imaging, A549 dox-inducible miR-34, nuclei and caspase counts, primary screen (AID 1347080); conditions: A549 miR-34 inducible, Hoechst nuclei count, 48 h
[10] = MELAS cybrid and Rieske KO viability enhancers – cell-based, MELAS cybrids, Rieske KO mouse fibroblasts, CellTiter-Glo, primary screen (AID 1508586;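 active = mean z-score across replicates of 1.96 or higher in either the MELAS or the Rieske mutant cell line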;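 also: z relative to plate mean and SD of compound and empty wells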); conditions: low glucose
[11] = blockers of cellular phospholipid synthesis – cell-based, LOPAC library, screen 4, primary screen (AID 1347384; call rule not given here); conditions: animal cells, phospholipid biosynthesis inhibition screen; at 10 µM
[12] = galactose survival enhancers in mitochondrial complex I cybrids – cell-based, galactose medium, ATP luminescence, primary screen (AID 1645843;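 active = z-score of at least 1.8 in each of two replicates, scored against plate mean and spread of sample wells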;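 also: positive z means more ATP and so rescue of galactose-driven cybrid death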); conditions: complex I mutant cybrid cells, 72 h, stronger effect = higher value
[13] = tested on: Hepatitis C virus NS3 helicase; experiment: blockers of NS3h binding to ssDNA – biochemical, fluorescence polarization, LOPAC1280 library, primary screen (AID 687035; in the data active = inhibition above about 37%); conditions: Purified HCV NS3 helicase, Cy5-dT15 ssDNA binding fluorescence polarization; stronger effect = higher value; concentration not given here
[14] = compounds altering Cy5-DNA-NS3h complex signal – biochemical, LOPAC1280, artefact control for HCV NS3 helicase inhibitor project (AID 687037; call rule not given here); conditions: Cy5-DNA-NS3h complex fluorescence interference counterscreen
[15] = P. berghei load reduction in hepatocytes – cell-based, HepG2, luciferase luminescence, HepG2 viability, primary screen (AID 624349; in the data active = parasite load remaining mostly below about 12%, no sharp cut-off; inactive = mostly above about 10%;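 also: 100% = mean of DMSO negative control wells on the same plate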); conditions: P. berghei liver stage in HepG2, luciferase luminescence, concentration not given here; parasite load remaining: stronger effect = lower value; viability: measured here: HepG2 viability without parasites
[16] = stronger effect = lower value, cell number ratio, induced over uninduced
[17] = measured here: relative caspase fold change +Dox/-Dox
[18] = measured here: total cells with miR-34 induction, stronger effect = lower value
[19] = measured here: total cells without miR-34 induction
[20] = MELAS cybrid survival, CellTiter-Glo 48 h, stronger effect = higher value
[21] = Rieske KO mouse fibroblast survival, CellTiter-Glo 72 h

For `CC(C=CC=C(C)C=CC1=C(C)CCCC1(C)C)=CC=CC=C(C)C=CC=C(C)C=CC1=C(C)CCCC1(C)C`, the nuclear beta-catenin stimulation ([1]; at 10 µM) was 1.5% (inactive), the nuclear beta-catenin stimulation ([1]; stimulation, at 2 µM) was 1.5% and the insulin secretion stimulation [2] was 3.2% (inactive). For the same compound, the viability decrease [3] was -39.2% (inactive), the tube area decrease [4] was 5.4% (inactive) and the GLP1 secretion stimulation [5] was 5.7% (inactive). For the same compound, the inhibition of viability [6] was 1.37% (inactive), the viability decrease (inhibition) [7] was 19.1% (inactive) and the viability decrease (inhibition) [8] was 3.2% (inactive). The fold change [9, 16] was 0.877 (inactive), the fold change [9, 17] was 0.984 and the cell count [9, 18] was 7760. The cell count [9, 19] was 8840, the z-score [10, 20] was -0.304 (inactive) and the z-score [10, 21] was 0.553.

In the case of `NC1[C@H]2CN(c3nc4c(cc3F)c(=O)c(C(=O)O)cn4-c3ccc(F)cc3F)C[C@@H]12` (some centres undefined), the nuclear beta-catenin stimulation ([1]; at 10 µM) is reported as -0.6% (inactive), the nuclear beta-catenin stimulation ([1]; stimulation, at 2 µM) is reported as 0.5% and the insulin secretion stimulation [2] is reported as 17.5% (inactive). For the same compound, the viability decrease [3] was 64.3% (active), the tube area decrease [4] was 26.1% (inactive) and the GLP1 secretion stimulation [5] was -0.1% (inactive). For the same compound, the inhibition of viability [6] was 58.4% (active), the viability decrease (inhibition) [7] was 82.9% (active) and the viability decrease (inhibition) [8] was 58.6% (active). The fold change [9, 16] was 1.35 (inactive), the fold change [9, 17] was 1.08 and the cell count [9, 18] was 3150. The cell count [9, 19] was 2330, the outcome [11] was “inactive” and the z-score [12] was 2.21 (active).

With `CCCCCCCCCCCCCCC[C@H](O)[C@@H](N)CO` the nuclear beta-catenin stimulation ([1]; at 10 µM) was 43.1% (active), the nuclear beta-catenin stimulation ([1]; stimulation, at 2 µM) was 1.5% and the insulin secretion stimulation [2] was 1% (inactive). For the same compound, the viability decrease [3] was 72.1% (active), the tube area decrease [4] was 17.5% (inactive) and the GLP1 secretion stimulation [5] was 7.7% (inactive). For the same compound, the inhibition of viability [6] was 69.8% (active), the viability decrease (inhibition) [7] was 143% (active) and the viability decrease (inhibition) [8] was 104% (active). The fold change [9, 16] was 0.915 (inactive), the fold change [9, 17] was 1.42 and the cell count [9, 18] was 5120. For the same compound, the cell count [9, 19] was 5600.

With `COC(=O)C1=C(C)NC(C)=C(C(=O)OC(C)(C)CN(C)CCC(c2ccccc2)c2ccccc2)C1c1cccc([N+](=O)[O-])c1` (centres undefined) the inhibition [13] was 3% (inactive), the fluorescence ratio (interference) [14] was 1 (inactive) and the nuclear beta-catenin stimulation ([1]; at 10 µM) was 22.4% (inactive). For the same compound, the nuclear beta-catenin stimulation ([1]; stimulation, at 2 µM) was -0.9%, the insulin secretion stimulation [2] was 1.3% (inactive) and the viability decrease [3] was 93.2% (active). The tube area decrease [4] was 90.2% (active), the GLP1 secretion stimulation [5] was -3.7% (inactive) and the inhibition of viability [6] was 94% (active). The viability decrease (inhibition) [7] was 127% (active), the viability decrease (inhibition) [8] was 92.5% (active) and the fold change [9, 16] was 1.26 (inactive) and 0.934 (inactive). For the same compound, the fold change [9, 17] was 1.89 and 0.993, the cell count [9, 18] was 1980 and 4820 and the cell count [9, 19] was 1570 and 5160. For the same compound, the outcome [11] was “active”, the z-score [10, 20] was -0.809 (inactive) and the z-score [10, 21] was -0.0835. For the same compound, the z-score [12] was -1.52 (inactive) and -2.66 (inactive).

With `CC(=O)[C@@]1(O)CC[C@H]2[C@@H]3CCC4=CC(=O)CC[C@]4(C)[C@H]3CC[C@@]21C` the parasite load remaining [15] was 0.96% (inactive), the viability [15] was 66% and the inhibition [13] was 0% (inactive). The fluorescence ratio (interference) [14] was 1 (inactive), the nuclear beta-catenin stimulation ([1]; at 10 µM) was 1.2% (inactive) and the nuclear beta-catenin stimulation ([1]; stimulation, at 2 µM) was 2.3%. The insulin secretion stimulation [2] was 0.95% (inactive), the viability decrease [3] was 14.3% (inactive) and the tube area decrease [4] was -5.3% (inactive). For the same compound, the GLP1 secretion stimulation [5] was 2% (inactive), the inhibition of viability [6] was 20.1% (inactive) and the viability decrease (inhibition) [7] was 10.2% (inactive). The viability decrease (inhibition) [8] was -4.1% (inactive), the fold change [9, 16] was 0.967 (inactive) and 0.853 (inactive) and the fold change [9, 17] was 1.72 and 1.68. For the same compound, the cell count [9, 18] was 8400 and 8890, the cell count [9, 19] was 8690 and 10400 and the outcome [11] was “inactive”. The z-score [10, 20] was -0.428 (inactive), the z-score [10, 21] was 0.151 and the z-score [12] was -0.055 (inactive) and -1.24 (inactive).

In the case of `CC1=C(C(=O)OC(C)C)C(c2cccc([N+](=O)[O-])c2)C(C(=O)OC2CN(C(c3ccccc3)c3ccccc3)C2)=C(N)N1` (centres undefined), the nuclear beta-catenin stimulation ([1]; at 10 µM) is reported as -2% (inactive), the nuclear beta-catenin stimulation ([1]; stimulation, at 2 µM) is reported as 2.2% and the insulin secretion stimulation [2] is reported as 5.2% (inactive). For the same compound, the viability decrease [3] was 111% (active), the tube area decrease [4] was 109% (active) and the GLP1 secretion stimulation [5] was 40.3% (active). For the same compound, the inhibition of viability [6] was 113% (active), the viability decrease (inhibition) [7] was 133% (active) and the viability decrease (inhibition) [8] was 102% (active). The fold change [9, 16] was 0.933 (inactive), the fold change [9, 17] was 0.636 and the cell count [9, 18] was 7560. For the same compound, the cell count [9, 19] was 8100, the z-score [10, 20] was -0.296 (inactive) and the z-score [10, 21] was -0.252.

In the case of `COc1ccc(CCN(C)CCCC(C#N)(c2cc(OC)c(OC)c(OC)c2)C(C)C)cc1OC` (centres undefined), the inhibition [13] is reported as -1% (inactive), the fluorescence ratio (interference) [14] is reported as 1 (inactive) and the nuclear beta-catenin stimulation ([1]; at 10 µM) is reported as 1% (inactive). For the same compound, the nuclear beta-catenin stimulation ([1]; stimulation, at 2 µM) was 0.7%, the insulin secretion stimulation [2] was 0.45% (inactive) and the viability decrease [3] was -1.5% (inactive). For the same compound, the tube area decrease [4] was 6.2% (inactive), the GLP1 secretion stimulation [5] was 5.2% (inactive) and the inhibition of viability [6] was 18.9% (inactive). The viability decrease (inhibition) [7] was 22% (inactive), the viability decrease (inhibition) [8] was 4.6% (inactive) and the fold change [9, 16] was 1.02 (inactive) and 0.953 (inactive). The fold change [9, 17] was 0.481 and 1.24, the cell count [9, 18] was 9650 and 5610 and the cell count [9, 19] was 9490 and 5880. The outcome [11] was “inactive” and the z-score [12] was -0.635 (inactive).

In the case of `O=C1NC(=O)[C@@]2(CCOc3ccc(F)cc32)N1`, the nuclear beta-catenin stimulation ([1]; at 10 µM) is reported as -1.1% (inactive), the nuclear beta-catenin stimulation ([1]; stimulation, at 2 µM) is reported as 0.6% and the insulin secretion stimulation [2] is reported as 1.1% (inactive). For the same compound, the viability decrease [3] was -5.9% (inactive), the tube area decrease [4] was -2.4% (inactive) and the GLP1 secretion stimulation [5] was 0% (inactive). The inhibition of viability [6] was 4.6% (inactive), the viability decrease (inhibition) [7] was -5.9% (inactive) and the viability decrease (inhibition) [8] was -7.9% (inactive). The fold change [9, 16] was 0.973 (inactive), the fold change [9, 17] was 1.69 and the cell count [9, 18] was 9980. The cell count [9, 19] was 10300, the outcome [11] was “inactive” and the z-score [12] was 0.695 (inactive).

With `CCN1CCc2nc(N)oc2CC1` the inhibition [13] was -3% (inactive), the fluorescence ratio (interference) [14] was 1 (inactive) and the nuclear beta-catenin stimulation ([1]; at 10 µM) was -1.7% (inactive). For the same compound, the nuclear beta-catenin stimulation ([1]; stimulation, at 2 µM) was 0.3%, the insulin secretion stimulation [2] was 0.4% (inactive) and the viability decrease [3] was 2.7% (inactive). For the same compound, the tube area decrease [4] was 1.7% (inactive), the GLP1 secretion stimulation [5] was -1.2% (inactive) and the inhibition of viability [6] was 5.2% (inactive). For the same compound, the viability decrease (inhibition) [7] was -29.1% (inactive), the viability decrease (inhibition) [8] was -18% (inactive) and the fold change [9, 16] was 1.02 (inactive). The fold change [9, 17] was 1.71, the cell count [9, 18] was 10300 and the cell count [9, 19] was 10100. The outcome [11] was “inactive” and the z-score [12] was 0.29 (inactive).

For `C[C@]12CCC(=O)C=C1CC[C@@H]1[C@@H]2CC[C@@]2(C)[C@H]1CC[C@]2(O)C(=O)CO`, the inhibition [13] was 0% (inactive), the fluorescence ratio (interference) [14] was 1 (inactive) and the nuclear beta-catenin stimulation ([1]; at 10 µM) was 0.3% (inactive). The nuclear beta-catenin stimulation ([1]; stimulation, at 2 µM) was -0.1%, the insulin secretion stimulation [2] was -1.7% (inactive) and the viability decrease [3] was -3.9% (inactive). For the same compound, the tube area decrease [4] was 5.4% (inactive), the GLP1 secretion stimulation [5] was 1.1% (inactive) and the inhibition of viability [6] was 25.1% (inactive). The viability decrease (inhibition) [7] was 12.3% (inactive), the viability decrease (inhibition) [8] was -6.8% (inactive) and the fold change [9, 16] was 1 (inactive). For the same compound, the fold change [9, 17] was 0.913, the cell count [9, 18] was 8610 and the cell count [9, 19] was 8590. The outcome [11] was “inactive” and the z-score [12] was 0.435 (inactive).
